Only some compounds are listed: those with a hit (about 1.2% of all), similar ones and a draw of the others.
RXFP1 antagonist: blocks the human relaxin receptor RXFP1; hit rate 0.59% among 350,000; AID 1259400; Q9HBX9; activity change, negative = inhibition, % at 57.5 µM; HEK293-RXFP1, relaxin-stimulated cAMP HTRF, 30 min; active compounds read low;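 active means activity change of -60% or lower, but not beyond a set lower limit; inconclusive means change between -60% and -40%, or beyond the set limit; inactive means change above -40%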; further: on the % scale 0 is the no-effect control and ±100 the full control effect
Target sequence (Q9HBX9 whole entry, looked up): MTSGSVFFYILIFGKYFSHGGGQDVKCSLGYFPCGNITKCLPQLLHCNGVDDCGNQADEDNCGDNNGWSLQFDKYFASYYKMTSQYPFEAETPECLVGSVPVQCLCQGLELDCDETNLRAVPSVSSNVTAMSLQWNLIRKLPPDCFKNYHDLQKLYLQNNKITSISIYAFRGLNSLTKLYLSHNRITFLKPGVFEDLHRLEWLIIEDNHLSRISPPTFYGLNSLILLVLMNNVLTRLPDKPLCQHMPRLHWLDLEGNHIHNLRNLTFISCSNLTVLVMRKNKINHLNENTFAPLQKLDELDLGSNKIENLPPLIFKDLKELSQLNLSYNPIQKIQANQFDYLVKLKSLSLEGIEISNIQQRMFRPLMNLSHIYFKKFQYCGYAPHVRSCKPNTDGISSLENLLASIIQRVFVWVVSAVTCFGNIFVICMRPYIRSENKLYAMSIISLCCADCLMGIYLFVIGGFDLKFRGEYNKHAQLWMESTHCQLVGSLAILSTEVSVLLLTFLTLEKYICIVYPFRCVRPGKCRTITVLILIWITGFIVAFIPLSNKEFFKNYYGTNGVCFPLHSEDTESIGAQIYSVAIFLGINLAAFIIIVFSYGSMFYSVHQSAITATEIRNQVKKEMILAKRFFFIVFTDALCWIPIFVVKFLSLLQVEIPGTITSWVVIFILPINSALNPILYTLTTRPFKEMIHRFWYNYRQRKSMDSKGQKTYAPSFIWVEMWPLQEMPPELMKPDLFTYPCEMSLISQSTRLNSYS
Mm-Cpn inhibitor: inhibitors of Methanococcus maripaludis chaperonin TRiC (MmCpn). purified Mm-Cpn ATPase, ADP Transcreener TR-FRET. Potency, µM (top dose mostly 76.9 µM), inactives show top-dose activity, negative = inhibition, most hits filed as inhibitors. hit rate 0.031% among 330,000; further: potency means the concentration at half of the fitted maximal effect; on the % scale 0 is the no-effect control and ±100 the full control effect; nearly all actives have a fitted effect of over 80% in size
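Measured: ADP formation by purified Mm-CPN. Conditions: 25 nM protein, 10 uM ATP, Tris pH 7.4 with Mg2+, K+ and DTT, 37°C for 30 min. Detection: Transcreener HTRF after 30 min at room temperature.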
gsp ag: activates gsp, the McCune-Albright syndrome mutation. Potency, µM (top dose mostly 76.9 µM), inactives show at the highest dose activation (cAMP increase), hits mostly activators. gsp mutant cells, cAMP HTRF, 30 min. hit rate 0.13% among 340,000; active means well fitted activation curve with a large enough effect; inconclusive means small, poorly fitted or top-dose-only effect, or another doubt; inactive means no such curve, though single readings can be large or run the other way; cell line not stated here;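 further: phosphodiesterase inhibitor Ro 20-1724 added with compounds to block cAMP breakdown; potency means the concentration at half of the fitted maximal effect; nearly all actives have a fitted effect of over 60% in size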
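Cells stably selected in G418 were plated at 2000/well, grown 16-24 hr, then given compounds in DMSO with the PDE inhibitor […] (300 uM solution added) for 30 min at 37C; cAMP was read by HTRF.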
gsp antag: antagonizes gsp, the McCune-Albright syndrome mutation; AID 624288; Potency, µM (highest dose often 76.9 µM), for inactives: at the highest dose activity change, negative = inhibition, hits mostly inhibitors; hit rate 0.4% among 340,000; gsp-mutant cells, cAMP HTRF, 30 min; calls by dose curve; cell line not stated here;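 further: intracellular cAMP measured with PDE inhibitor Ro 20-1724 present during compound exposure; potency means the concentration at half of the fitted maximal effect; on the % scale 0 is the no-effect control and ±100 the full control effect; nearly all actives have a fitted effect of over 65% in size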
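Cells, 2000/well, grown 16–24 h in DMEM 10% FBS with 0.5 mg/ml G418, then compounds plus […] (300 uM addition stock), 30 min at 37C. cAMP read by HTRF (cAMP-d2 and anti-cAMP antibody-K in lysis buffer) after 30 min RT.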
RXFP1 agonist: RXFP1 (human) receptor agonism. Potency, µM (doses to about 57.5 µM), inactives show at the highest dose activation, usual class: activators. hit rate 0.3% among 370,000. HEK293T-RXFP1 cAMP TR-FRET, 30 min; response scale: percent of porcine relaxin response, buffer zero. AID 2676; further: potency means the concentration at half of the fitted maximal effect; on the % scale 0 is the no-effect control and ±100 the full control effect; nearly all actives have a fitted effect of over 60% in size
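HEK293T cells stably expressing RXFP1 were pretreated with the PDE4 inhibitor Ro 20174, exposed to compounds for 30 min at 37C, lysed, and cAMP was read by TR-FRET. Data normalized to buffer (basal) and 29 nM porcine relaxin (100%).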
CCT modulator: cytosolic chaperonin activity modulation; purified chaperonin ATPase assay, HTRF ADP detection, 30 min; activity change, % (concentration not given with the values), hits read low; hit rate 0.3% among 360,000; in the data active means activity change below about -30%; further: on the % scale 0 is the no-effect control and ±100 the full control effect
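First, chaperonin was dispensed at 40 nM or 20 nM final depending on batch activity. Next, compounds were pinned at 76 uM and ATP added at 10 uM. After 30 min at 37 °C, ADP detection reagents ran 30 min at ambient temperature.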
* = called active by the depositor; ? = inconclusive; nt = no result shown; ! = not confirmed by another sample; [ ] = dose if it differs, or a comment. Unless noted, the call rests on the fitted dose curve; in most records, active means well fitted curve in the direction sought with a large enough effect; inconclusive means small, poorly fitted or top-dose-only effect, or another doubt; inactive means no such curve, though single readings can be large; an effect the other way counts as inactive or inconclusive.

SMILES	RXFP1 antagonist	Mm-Cpn inhibitor	gsp ag	gsp antag	RXFP1 agonist	CCT modulator
CCOC(=O)N1CCN(C(=O)c2ccc(-n3c(=S)[nH]c4ccccc4c3=O)cc2)CC1	-107*	-15%	5%	?	29%	-1
O=c1c(O)c(-c2ccc(O)cc2)oc2cc(O)cc(O)c12	nt	nt	nt	7%	nt	0
CN(Cc1ccco1)S(=O)(=O)c1nnc(NC(=O)c2ccccc2Cl)s1	-10	-1%	?	?	11µM*!	0
COc1ccccc1NS(=O)(=O)c1cccc(NC(=O)Nc2ccc(Cl)cc2)c1	-14	2%	17%	28µM*	2%	-3
O=C(NNC(=O)c1ccccc1O)c1ccc(Cl)c(S(=O)(=O)N2CCc3ccccc32)c1	-73*	4%	-7%[15.4 µM]	?	0%	-1
CCOC(=O)c1ccccc1NC(=O)Cn1c(=O)n(-c2ccc(CC)cc2)c(=O)c2c(C)c(C(=O)N(C)C)sc21	-7	nt	nt	nt	1%	nt
Cc1ccc(-n2nc3c(=O)n(CC(=O)NCCc4ccc(Cl)cc4)nc(C)c3c2C)cc1	4	0%	28%	-17%	4%	0
C=CCn1c(SCC(=O)O)nnc1-c1ccc(C(C)(C)C)cc1	-8	-6%	-29%	-4%	0%	-31*
CCc1ccc(S(=O)(=O)c2c(C(=O)c3ccccc3)cnc3ccc(CC)cc23)cc1	-12	nt	nt	nt	0%	nt
CN(C)/C=C1\C(=O)ON=C1c1ccccc1	-20	1%	14%[15.4 µM]	-8%	-1%	-3
CCC(CC)C(=O)Nc1nnc2n1CCS2	nt	nt	nt	nt	-1%	nt
CCOC(=O)CN1C(c2ccccc2O)Nc2ccc(Br)cc2C1c1ccccc1 (stereo not given)	-73*	3%	-18%[15.4 µM]	4%	0%	-1
C=CCn1c(SCC(=O)Nc2cc(C)on2)nc2sc3c(c2c1=O)CCCC3	4	-7%	17%	11%	2%	-65*
Cc1ccc2c(c1)c1c(n2CC(O)Cn2ccnc2C)C(=O)CCC1 (stereo not given)	4	-4%	-3%	7%	-3%	1
COC(=O)c1[nH]c2ccc(Br)cc2c1NC(=O)CN1CCN(C2CCCCC2)CC1	-63*	-4%	26%	-6%	0%	-1
O=C(CN1C(=O)CCc2cc(S(=O)(=O)N3CCCCC3)ccc21)NCc1ccc(Cl)cc1	nt	nt	nt	nt	3%	nt
O=C(CSc1nc2c([nH]c3ccccc32)c(=O)n1-c1ccccc1)c1ccccc1	-109*	nt	nt	nt	-2%	nt
CCOc1cc(C(=O)NCC(=O)N2CCC3(CC2)NCCc2[nH]cnc23)cc(OCC)c1OCC	-119*	-1%	-3%	5%	0%	-2
CCOC(=O)C1CCCN(C(=O)c2ccccc2NC(=O)C2=C(C)OCCS2)C1 (stereo not given)	3	2%	?	-17%	-3%	-1
O=C(Cn1nc(-c2ccc3c(c2)OCCO3)ccc1=O)Nc1ccc(-n2cnnn2)cc1	0	4%	-31%	3%	-2%	-1
Cc1ccc(CSC2=Nc3ccccc3C3=NC(=O)CN23)cc1	9	-4%	?	10%	3%	0
CC(=O)c1ccc(Nc2nc(=O)c3cccnc3s2)cc1	18	nt	10µM*	11%	?	-1
CCOC(=O)CNC(=O)CSc1nnc(-c2cccc(C)c2)n1-c1ccc(OC)cc1	-2	1%	-5%	6.3µM*	1%	-5
O=C(Nc1cccc(F)c1)C1CCN(S(=O)(=O)c2cccc3nsnc23)CC1	-21	nt	nt	nt	4%	nt
Cc1ccc(-c2nc3cc(NC(=O)C(C)C)ccc3o2)cc1	-11	0%	21%	-7%[15.4 µM]	-3%	-2
SMILES	RXFP1 antagonist	Mm-Cpn inhibitor	gsp ag	gsp antag	RXFP1 agonist	CCT modulator
O=C(/C=C/C(Cl)(Cl)Cl)Nc1ccc(Cl)cc1	-73*	nt	?	-6%	nt	-3
Cc1ccc(C)c(N(C(=O)c2snc(C(N)=O)c2N)C(C(=O)NCC2CCCO2)c2ccc(C)o2)c1 (stereo not given)	-87*	-1%	-6%[15.4 µM]	-15%	1%	-2
O=C(/C=C/c1ccc(-c2ccccc2[N+](=O)[O-])o1)c1ccco1	-64*	1%	-15%[15.4 µM]	?	1%	-6
Cn1c(=O)c2ncn(CC(=O)NCCOc3ccccc3)c2n(C)c1=O	-15	1%	?	13%	12%	-3
CCOc1ccccc1CNC(=O)c1cnc2sc(N3CCOCC3)nn2c1=O	-16	nt	nt	nt	3%	nt
O=C(Nc1cnc(N2CCN(c3ccccc3)CC2)c(C(=O)O)c1)c1cccs1	-8	nt	nt	nt	1%	nt
COC(=O)c1cccc(Nc2c(-c3ccc(SC)cc3)nc3nc[nH]n23)c1	-22	nt	nt	nt	1%	nt
CCN(CC)C(=O)C1CCN(S(=O)(=O)c2ccc3c(c2)CCCN3C(=O)C2CCC2)CC1	-79*	2%	7%	-19%	-2%	0
O=C(Nc1ccc(NC(=O)c2cccs2)c(Cl)c1)c1ccco1	3	3%	-50%	-12%	0%	-1
Cc1nc(SCC(=O)N2CCN(C(=O)c3ccco3)CC2)c2c(C)c(C)sc2n1	13	-3%	?	14%	8%	-10
COC(=O)c1ccccc1NC(=O)c1noc2c1CC(C(C)(C)C)CC2 (stereo not given)	-4	1%	-25%	1%	0%	-81*
CCOC(=O)CS(=O)(=O)c1nc(-c2ccc(F)cc2)cc(C(F)(F)F)n1	-80*	-8%	0%	2%[15.4 µM]	0%	-11
CCOC(=O)C(=CNc1ccccc1Cl)C(=O)OCC	-8	1%	-19%	-20%	-4%	-1
CNC(=O)c1ccsc1NC(=O)c1ccc(S(=O)(=O)N2CCCc3ccccc32)cc1	nt	28µM*	-25%	?	7%	0
CCN(CC)c1nc(-c2nn[nH]n2)nc(N(CC)CC)n1	0	-1%	?	40µM*	3%	-1
Cc1nc2nncn2c(N2CCN(c3ccccc3)CC2)c1C	-12	nt	nt	nt	15%	nt
COc1ccc2[nH]c(C(=O)Nc3ccc(F)cc3Br)cc2c1	-9	?	21%[15.4 µM]	4%	?	-50*
Nc1ccc(Br)c2cccnc12	-65*	1%	-12%[15.4 µM]	-16%	2%	3
CCOC(=O)c1cnc(SC)nc1Sc1ccccc1Cl	-15	1%	2%	-17%	0%	1
Cc1cccc(C)c1NC(=O)Cn1cnc2c(=O)n(C)c(=O)n(C)c21	-1	0%	?	0%	11%	-14
CCCCC1CCC(C(=O)NC2CCS(=O)(=O)C2)CC1 (stereo not given)	-13	1%	11%	-9%	1%	-46*
CC1(C)Cc2c(c(-c3ccco3)nc3sc4c(NCCCO)ncnc4c23)CO1	14	-1%	3%	0%	1%	-42*

Compound activity (PubChem BioAssay)
